# About 2,600 (0.93%) of roughly 280,000 compounds were called active. A call without a number means that no potency is given here. Not shown: some 8% with an inconclusive outcome. Calls follow the shape of the dose curve; as a rule, active = well fitted curve in the direction sought with a large enough effect; inconclusive = small, poorly fitted or top-dose-only effect; inactive = flat fitted curve, though single readings scatter. The sample as a whole holds a higher share of actives than the screen did.
# Test: Counterscreen qHTS for Inhibitors of Tau Fibril Formation, Fluorescence Polarization; also: nearly all actives have a fitted effect of over 55% in size
# Details: tau K18 P301L (four-repeat tau fragment) Alexa594 fluorescence, heparin fibrillization; series mostly up to 57.7 µM
# Method in brief: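 Human K18 P301L tau (15 uM unlabeled plus 0.24 uM Alexa 594-labeled, final) in 100 mM sodium acetate pH 7 was mixed with compound and 20 uM heparin and incubated 6 hr at 37 C.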
# Potency is read from the fitted curve at half-maximal effect; tags tell the direction and shape of the fitted curve or compound fluorescence and quenching.
row,SMILES,Potency
1,O=C(Nc1ccc(-c2csc(Nc3cccc(C(F)(F)F)c3)n2)cc1)c1cccc(C(F)(F)F)c1,5.01 µM [quencher] (active)
2,COc1ccc(NC(=O)NC(C)c2c(-n3cccc3)sc(C)c2C)cc1OC (centres undefined),15.8 µM [quencher] (active)
3,COc1cccc(NC(=O)Nc2nnc(N3CCCCC3C)s2)c1 (centres undefined),12.6 µM [quencher] (active)
4,CSc1nc(-c2ccccc2)nc(C(Cl)Cl)n1,inactive
5,COc1ccc(CCNC(=O)c2ccc3c(c2)nc(C)n3-c2ccc(Br)cc2)cc1OC,inactive
6,O=[N+]([O-])c1ccccc1NCc1ccc(Cl)cc1,inactive
7,CC(NC(=O)COC(=O)c1ccc2c(c1)OCO2)c1ccccc1 (centres undefined),inactive
8,CCOc1ccc2nc(NC(=O)CSc3nc4c(c(=O)n(C)c(=O)n4C)n3CC)sc2c1,inactive
9,CCOc1ccccc1C(=O)NCc1ccc2c(c1)CCN2C(=O)c1ccc(F)cc1,inactive
10,COc1cccc(NC(=S)NCc2ccco2)c1,inactive
11,Cn1c(CCN2CCCCCC2)nc2cc(NC(=O)Nc3ccccc3)ccc21,15.8 µM [quencher] (active)
12,COc1cc(NS(=O)(=O)c2cccs2)cc(OC)c1,inactive
13,Cc1ccc(C)c(N2CCN(C(=O)Cn3ncc4c(=O)oc5ccc(C)cc5c43)CC2)c1,inactive
14,NC(=S)N/N=C/c1ccc([N+](=O)[O-])cc1,inactive
15,Cc1cccc(-n2ncc(C(=O)N3CCN(c4ccc(Cl)cc4)CC3)c2C2CCN(C(=O)OC(C)(C)C)CC2)c1,inactive
16,CCc1nnc(NC(=O)C2CCCN2S(=O)(=O)c2ccccc2)s1 (centres undefined),inactive
17,O=[N+]([O-])c1ccc(N2CCN(c3ccc(O)cc3)CC2)c(Cl)c1,14.1 µM [quencher] (active)
18,Cc1cc(NC(=O)Nc2ccccc2)n(-c2ccccc2)n1,inactive
19,CCc1nc2ccc(C(=O)N3CCN(c4cc(Cl)ccc4C)CC3)cc2nc1CC,inactive
20,NS(=O)(=O)c1ccc(Nc2nc(-c3ccccc3)cs2)cc1,15.8 µM [quencher] (active)
21,CCN1CCN(CCCNC(=O)c2cnn(-c3ccc(C)cc3C)c2C2CCN(C(=O)OC(C)(C)C)CC2)CC1,inactive
22,Cc1ccc(C(=O)NNC(=O)c2cc3cc4ccccc4nc3s2)cc1,inactive

row,SMILES,Potency
1,COc1ccc2[nH]c3c(c2c1)CCN(C(=O)CCC1CCCC1)C3c1ccc(F)cc1 (centres undefined),inactive
2,CN1CCN(C2(CNC(=O)COc3ccc(C(C)(C)C)cc3)CCCCC2)CC1,inactive
3,CCOc1cc(-c2cc(-c3ccc(OC)cc3)nc(N)c2C#N)ccc1O,inactive
4,CCN(CC)CCNC(=O)Cn1ncc2c3ccccc3n(Cc3ccccc3C)c2c1=O,inactive
5,CCn1c2ccccc2c2cc(NC(=O)CNC)ccc21,inactive
6,COc1ccc(NS(=O)(=O)c2cc(NC(=O)CC(=O)c3ccc([N+](=O)[O-])cc3)ccc2C)cc1,7.94 µM [quencher] (active)
7,NS(=O)(=O)c1ccc(NC(=S)NC(=O)c2cccc(Br)c2)cc1,inactive
8,Cc1cccc(Cn2c(CN3CCC(C(=O)NCc4ccccc4Cl)CC3)cc3ccccc32)c1,inactive
9,CCCNC(=O)CCn1nc(-c2ccccc2)c2ccccc2c1=O,inactive
10,O=C(Cc1ccccc1)NCc1ccc(F)cc1,inactive
11,Cc1nc2ccn(Cc3cccs3)c(=O)c2cc1C(=O)NCc1ccc(Cl)cc1,inactive
12,CCCC(=O)Nc1ccc(NC(=O)c2sc3ccccc3c2Cl)cc1,inactive
13,Oc1cc2c(cc1O)CN(C(=S)NCCc1ccc(Cl)cc1)CCC2,10 µM [quencher] (active)
14,CC(C)S(=O)(=O)c1csc(NC(=O)Nc2ccc(Cl)cc2)c1Cl,25.1 µM [quencher] (active)
15,CC(C)(C)OC(=O)N1CCC(c2c(C(=O)N3CCN(c4cccc(Cl)c4)CC3)cnn2-c2cccc(Cl)c2)CC1,inactive
16,COc1ccc2[nH]cc(/C=C(/C#N)S(=O)(=O)c3ccccc3)c2c1,25.1 µM [quencher] (active)
17,O=C(COC(=O)c1c2c(nc3ccccc13)/C(=C\c1cccs1)CCC2)Nc1ccccc1Cl,inactive
18,CCOc1ccc(N(C)S(=O)(=O)c2cc(-c3cnc(C)o3)ccc2OC)cc1,inactive
19,Cc1ccc(CSc2nc3ccsc3c(=O)n2CCC(C)C)cc1,inactive
20,Cc1nc(NC(=O)CN(C)S(=O)(=O)c2ccc(Cl)cc2)sc1C,inactive
21,COc1cccc(C(=O)Nc2ccc3nc4n(c(=O)c3c2)CCCCC4)c1,inactive
22,COc1ccc(CCNC(=O)Cn2c(=O)cc(C(F)(F)F)c3c(C)nn(C)c32)c(OC)c1,inactive

row,SMILES,Potency
1,COc1ccc(Cl)cc1NC(=O)CCN1CCOCC1,inactive
2,COc1ccc(CCNS(=O)(=O)c2cc(-c3cc(C)no3)ccc2C)cc1OC,inactive
3,Nc1cccc(CCc2nc3ccccc3[nH]2)c1,inactive
4,CC(=O)N1CCc2cc(S(=O)(=O)NC(Cc3ccccc3)C(=O)NCc3ccc(C)cc3)ccc21 (centres undefined),inactive
5,COc1ccc(OC)c(CCNC(=O)CCCn2c(=O)c3cccn3c3cccnc32)c1,inactive
6,COc1ccc(-c2c(C)cc3oc(=O)cc(-c4ccccc4)c3c2C)cc1OC,inactive
7,O=C(N/N=C/c1ccc([N+](=O)[O-])o1)c1cccc(S(=O)(=O)N2CCOCC2)c1,inactive
8,CN(C)c1ccc(/C=N/N(Cc2ccccc2)c2ccccc2)cc1,inactive
9,Oc1ccc2ccccc2c1N=Nc1nccs1,12.6 µM [quencher] (active)
10,Cc1cc(Nc2cccc(C(F)(F)F)c2)nc2ccc(NC(=O)c3ccc(=O)[nH]c3)cc12,3.55 µM [quencher] (active)
11,CCc1cnc2c(c1SCC(=O)c1ccccc1)c(=O)n(C)c(=O)n2C,inactive
12,O=C(N/N=C/c1c[nH]c2ccccc12)c1cc2ccccc2o1,inactive
13,CC(Nc1oc(-c2ccccc2)nc1-c1ccccc1)c1ccccc1 (centres undefined),inactive
14,O=C(CCn1ccc2cc(S(=O)(=O)N3CCCC3)ccc21)NCc1cccc(Cl)c1,inactive
15,CSc1nc(-c2ccccc2Cl)nc2c1Cc1c(CO)cnc(C)c1O2,inactive
16,Cc1cccc(N2CCN(C(=O)CCSCc3ccccc3F)CC2)c1C,inactive
17,CCC(=O)Nc1c(C(=O)N2CCN(c3ccc(F)cc3)CC2)oc2ccccc12,inactive
18,COc1ccc(CCNC(=O)c2nn(C)c3c2CSc2ccccc2-3)cc1OC,10 µM [quencher] (active)
19,Cc1nc2c(-c3ccccc3)c(C)nn2c(C)c1CCC(=O)NCCc1ccccc1,inactive
20,COc1cc(OC)c(OC)cc1/C=C/c1nc2cc3ccccc3cc2c(=O)n1-c1ccc(F)c(Cl)c1,inactive
